Tests used:
Settings in all cases: concentration: 1 μM,replicates: in singlicate; n = 1
TNNI3K = tested on: TNNI3K
TRKA = tested on: T1, TRKA
T1 construct: gene NTRK1

TRKB = tested on: TRKB
TRKC = tested on: T2, TRKC
T2 construct: gene NTRK3

TRPM6 = tested on: TRPM6
TSSK1B = tested on: TSSK1B
TSSK3 = tested on: TSSK3
TTK = tested on: TTK
TXK = tested on: TXK
[1] = tested on: TYK2(JH1domain-catalytic)
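Note: KINOMEscan kinase panel screen.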

Compound	%Inh (TNNI3K)	%Inh (TRKA)	%Inh (TRKB)	%Inh (TRKC)	%Inh (TRPM6)	%Inh (TSSK1B)	%Inh (TSSK3)	%Inh (TTK)	%Inh (TXK)	%Inh [1]
Cc1cccc(-c2nc(Nc3ccncc3)c3sccc3n2)n1 [GW869641]	7%	6%	6%	5%	38%	0%	24%	27%	0%	20%
CN(c1cccc(CNc2nc(Nc3ccc4c(c3)CC(=O)N4)ncc2C(F)(F)F)c1)S(C)(=O)=O	0%	98.3%	93.5%	79%	0%	0%	15%	97.5%	0%	58%
Cc1ccn2nc(-c3ccc(F)cc3)c(-c3ccncc3)c2c1.Cl [GW457859]	0%	6%	39%	24%	14%	0%	0%	0%	20%	26%
CCNCC(Cc1ccccc1)NC(=O)c1cc(Br)c(-c2ccnc3[nH]ccc23)s1.Cl.Cl (stereo not shown) [GSK1383280]	11%	90%	77%	50%	8%	60%	13%	67%	0%	46%
O=C(Nc1ccccc1)c1cccc(Oc2ccc3nccn3n2)c1	2%	0%	0%	21%	0%	0%	0%	0%	0%	5%
CN1CCN(CCCNc2nccc(-c3c(-c4ccc(F)cc4)nn4cc(C(N)=O)ccc34)n2)CC1 [GW622475]	3%	43%	10%	6%	23%	18%	24%	8%	47%	0%
COc1cc2ncn(-c3cc(OCC4CCCCC4)c(C(N)=O)s3)c2cc1OC [GSK204559]	5%	31%	0%	0%	13%	0%	3%	30%	0%	12%
Cn1ccc2ncnc(Oc3ccc(NC(=O)Nc4cc(C(C)(C)C)on4)c(Cl)c3)c21	90.7%	96.1%	96.4%	99.1%	0%	0%	3%	2%	0%	7%
c1ccc(Oc2ccc(Nc3ccnc4ccc(-c5ccccn5)cc34)cc2)cc1 [GW407034]	0%	0%	15%	9%	27%	27%	19%	1%	27%	7%
Cc1ccc2c(-c3ccnc(Nc4ccc(C(F)(F)F)cc4)n3)cnn2n1 [GW819776]	3%	0%	0%	0%	43%	0%	0%	38%	0%	5%
CSc1nccc(-c2c(-c3ccc(F)cc3)ncn2CCCN2CCOCC2)n1.Cl [SB-217146]	0%	0%	0%	0%	10%	0%	0%	0%	0%	13%
C[C@@H]1CNc2c(sc3ccc4nc(-c5ccncc5)ccc4c23)C(=O)N1	0%	0%	0%	0%	0%	33%	2%	16%	0%	46%
O=C(NOCC1CC1)c1cc(Br)c(F)c(F)c1Nc1ccc(I)cc1Cl	0%	1%	20%	0%	0%	0%	9%	0%	0%	0%
CN(c1ccc2c(c1)nc(NCc1ccc(F)cc1)n2C)c1ccnc(Nc2ccc(CS(C)(=O)=O)cc2)n1.Cl [GW813244]	11%	0%	7%	0%	24%	0%	4%	0%	80%	36%
OCCn1cc(-c2cnc3nnn(Cc4ccc5ncccc5c4)c3n2)cn1	0%	0%	0%	0%	0%	0%	0%	0%	0%	0%
CS(=O)(=O)Nc1ccc(-c2ccnc3[nH]ccc23)cc1 [GSK993273]	7%	91%	48%	39%	27%	17%	26%	60%	0%	99.6%

— publication PMC5540273 (PLoS ONE, 2017)
